# Reference: article PMC7862700, “An all-to-all approach to the identification of sequence-specific readers for epigenetic DNA modifications on cytosine”
# How the values were obtained:
# Assay in all cases: DAPPL (digital affinity profiling via proximity ligation, sequencing); 10 mM Tris-HCl pH 7.5, 50 mM NaCl, 1 mM DTT, 4% glycerol, room temperature, 30 min; GST-TFs on glutathione beads, 16-mer random dsDNA library, 0.1% formaldehyde crosslink after washing; high values mean tight binding
# [1] = biological target: T1, FEV (Homo sapiens, UniProt Q99581 1-238); details: protein: recombinant; tags: N-terminal GST; dsDNA, one strand shown
# T1 sequence: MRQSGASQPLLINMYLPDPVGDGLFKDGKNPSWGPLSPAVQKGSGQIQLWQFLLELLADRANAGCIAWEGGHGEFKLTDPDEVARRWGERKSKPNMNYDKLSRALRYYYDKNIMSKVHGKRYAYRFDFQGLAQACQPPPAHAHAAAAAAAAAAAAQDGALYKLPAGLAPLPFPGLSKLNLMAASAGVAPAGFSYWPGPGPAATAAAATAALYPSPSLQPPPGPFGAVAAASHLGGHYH
# Summary of the method: (§1)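 Human transcription factors carrying a GST fusion were produced in yeast, bound to glutathione beads, tagged with DNA barcodes and pooled together with a tag-only sample. Each pool was held with 200 nmole of a random double-stranded 16-mer DNA library in Tris/NaCl/DTT/glycerol buffer for 30 min at room temperature, then washed, crosslinked in 0.1% formaldehyde, proximity-ligated with BsaI/T4 ligase (1 h, 37 °C), PCR-amplified and sequenced on an Illumina NextSeq500. Binding signal is the read frequency of each hexamer for a given factor divided by its frequency in the tag-only sample.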
# [2] = biological target: ETV5 (Homo sapiens, UniProt P41161 1-510); details: protein: recombinant; tags: N-terminal GST; dsDNA, one strand shown
# ETV5, sequence (P41161 whole entry): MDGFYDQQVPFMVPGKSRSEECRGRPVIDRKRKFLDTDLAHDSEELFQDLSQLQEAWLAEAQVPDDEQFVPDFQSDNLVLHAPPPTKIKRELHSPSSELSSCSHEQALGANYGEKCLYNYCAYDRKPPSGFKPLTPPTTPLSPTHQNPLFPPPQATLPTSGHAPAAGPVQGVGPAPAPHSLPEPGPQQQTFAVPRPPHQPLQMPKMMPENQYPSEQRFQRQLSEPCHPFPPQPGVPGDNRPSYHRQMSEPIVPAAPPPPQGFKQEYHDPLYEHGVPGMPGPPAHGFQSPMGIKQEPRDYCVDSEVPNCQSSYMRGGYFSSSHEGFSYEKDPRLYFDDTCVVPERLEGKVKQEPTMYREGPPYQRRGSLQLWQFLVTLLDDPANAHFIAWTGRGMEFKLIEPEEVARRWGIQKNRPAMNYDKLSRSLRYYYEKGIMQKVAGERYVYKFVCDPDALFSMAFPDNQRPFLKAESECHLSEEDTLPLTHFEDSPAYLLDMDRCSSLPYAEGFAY
# Summary of the method: as §1
# [3] = biological target: HSF1 (Homo sapiens, UniProt Q00613 1-529); details: protein: recombinant; tags: N-terminal GST; chain copies: 3; dsDNA, one strand shown
# HSF1, sequence (Q00613 whole entry): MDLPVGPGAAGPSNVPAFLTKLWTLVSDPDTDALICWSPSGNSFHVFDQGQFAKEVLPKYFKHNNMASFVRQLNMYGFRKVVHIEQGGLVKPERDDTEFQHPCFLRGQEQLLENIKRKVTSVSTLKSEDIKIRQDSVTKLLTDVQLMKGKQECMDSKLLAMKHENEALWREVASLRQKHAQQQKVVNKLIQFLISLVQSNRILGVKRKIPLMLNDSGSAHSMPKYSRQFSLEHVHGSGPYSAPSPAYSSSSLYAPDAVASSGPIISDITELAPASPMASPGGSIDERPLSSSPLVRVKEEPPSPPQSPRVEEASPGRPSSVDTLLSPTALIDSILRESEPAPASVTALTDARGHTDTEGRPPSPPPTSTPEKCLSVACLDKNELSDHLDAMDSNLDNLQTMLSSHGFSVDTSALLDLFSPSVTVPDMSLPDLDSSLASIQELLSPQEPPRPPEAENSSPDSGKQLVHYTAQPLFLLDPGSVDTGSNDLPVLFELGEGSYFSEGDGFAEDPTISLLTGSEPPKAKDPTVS
# Summary of the method: as §1
# [4] = biological target: T2, SPIC (Homo sapiens, UniProt Q8N5J4 1-248); details: protein: recombinant; tags: N-terminal GST; dsDNA, one strand shown
# T2 sequence: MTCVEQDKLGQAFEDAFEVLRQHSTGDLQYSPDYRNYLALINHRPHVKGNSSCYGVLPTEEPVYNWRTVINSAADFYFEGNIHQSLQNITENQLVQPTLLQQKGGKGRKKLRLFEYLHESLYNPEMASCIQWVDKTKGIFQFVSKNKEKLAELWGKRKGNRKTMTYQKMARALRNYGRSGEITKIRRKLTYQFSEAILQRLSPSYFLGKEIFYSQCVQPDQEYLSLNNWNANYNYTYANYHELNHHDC
# Summary of the method: as §1
# [5] = biological target: ELF4 (Homo sapiens, UniProt Q99607 1-663); details: protein: recombinant; tags: N-terminal GST; dsDNA, one strand shown
# ELF4, sequence (Q99607 whole entry): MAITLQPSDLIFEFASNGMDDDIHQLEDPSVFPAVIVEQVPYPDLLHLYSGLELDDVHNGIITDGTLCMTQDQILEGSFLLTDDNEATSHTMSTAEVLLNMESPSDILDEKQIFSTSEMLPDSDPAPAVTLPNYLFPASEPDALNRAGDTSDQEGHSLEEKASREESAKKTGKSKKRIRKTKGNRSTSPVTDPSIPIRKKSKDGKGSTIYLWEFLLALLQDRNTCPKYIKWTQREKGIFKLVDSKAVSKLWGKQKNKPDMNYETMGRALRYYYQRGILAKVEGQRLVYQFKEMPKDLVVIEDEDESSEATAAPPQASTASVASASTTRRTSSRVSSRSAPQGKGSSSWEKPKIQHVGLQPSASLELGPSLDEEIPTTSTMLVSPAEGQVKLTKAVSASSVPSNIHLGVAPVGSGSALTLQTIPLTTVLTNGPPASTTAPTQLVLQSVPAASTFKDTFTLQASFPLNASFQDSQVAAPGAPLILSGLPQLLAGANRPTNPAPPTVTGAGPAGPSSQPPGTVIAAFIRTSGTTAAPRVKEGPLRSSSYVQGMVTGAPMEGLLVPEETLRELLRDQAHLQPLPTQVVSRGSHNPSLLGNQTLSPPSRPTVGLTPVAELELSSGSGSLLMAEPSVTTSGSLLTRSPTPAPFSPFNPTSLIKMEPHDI
# Summary of the method: as §1
# [6] = biological target: T3, ELK4 (Homo sapiens, UniProt P28324-2 1-405); details: protein: recombinant; tags: N-terminal GST; dsDNA, one strand shown
# T3 sequence: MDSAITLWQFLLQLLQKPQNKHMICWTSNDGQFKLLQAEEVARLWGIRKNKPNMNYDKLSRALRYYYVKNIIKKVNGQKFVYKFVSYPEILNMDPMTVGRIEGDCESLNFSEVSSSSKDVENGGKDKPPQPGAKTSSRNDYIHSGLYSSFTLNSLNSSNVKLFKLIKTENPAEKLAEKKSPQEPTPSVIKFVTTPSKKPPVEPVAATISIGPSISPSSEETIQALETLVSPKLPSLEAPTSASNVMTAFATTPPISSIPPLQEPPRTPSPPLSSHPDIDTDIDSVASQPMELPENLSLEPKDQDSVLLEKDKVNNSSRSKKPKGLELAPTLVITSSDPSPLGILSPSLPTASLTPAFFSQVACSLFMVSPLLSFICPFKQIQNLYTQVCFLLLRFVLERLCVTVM
# Summary of the method: as §1
# [7] = biological target: T4, ETV2 (Homo sapiens, UniProt O00321 1-342); details: protein: recombinant; tags: N-terminal GST; dsDNA, one strand shown
# T4 sequence: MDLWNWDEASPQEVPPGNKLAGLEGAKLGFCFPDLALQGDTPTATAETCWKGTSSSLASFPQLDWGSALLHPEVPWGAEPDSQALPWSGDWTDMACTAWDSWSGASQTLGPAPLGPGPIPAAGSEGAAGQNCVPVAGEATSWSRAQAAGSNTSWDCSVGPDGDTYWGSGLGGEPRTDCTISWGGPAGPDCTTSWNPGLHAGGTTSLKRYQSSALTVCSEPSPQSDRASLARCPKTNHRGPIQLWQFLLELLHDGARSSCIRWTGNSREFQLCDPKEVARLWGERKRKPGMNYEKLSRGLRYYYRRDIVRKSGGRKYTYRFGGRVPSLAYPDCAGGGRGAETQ
# Summary of the method: as §1
# [8] = biological target: T5, ELF3 (Homo sapiens, UniProt P78545 1-371); details: protein: recombinant; tags: N-terminal GST; dsDNA, one strand shown
# T5 sequence: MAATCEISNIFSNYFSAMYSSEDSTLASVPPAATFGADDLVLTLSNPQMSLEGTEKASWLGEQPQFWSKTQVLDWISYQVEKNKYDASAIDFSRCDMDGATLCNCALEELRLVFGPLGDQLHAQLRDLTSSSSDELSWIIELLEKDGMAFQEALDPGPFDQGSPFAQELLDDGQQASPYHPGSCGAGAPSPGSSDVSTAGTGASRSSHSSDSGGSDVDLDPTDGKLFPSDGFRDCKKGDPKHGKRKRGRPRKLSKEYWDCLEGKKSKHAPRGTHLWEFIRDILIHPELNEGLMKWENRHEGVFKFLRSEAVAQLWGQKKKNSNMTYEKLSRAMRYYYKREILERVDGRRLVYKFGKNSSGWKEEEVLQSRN
# Summary of the method: as §1
# [9] = biological target: CRX (Homo sapiens, UniProt O43186 1-299); details: protein: recombinant; tags: N-terminal GST; dsDNA, one strand shown
# CRX, sequence (O43186 whole entry): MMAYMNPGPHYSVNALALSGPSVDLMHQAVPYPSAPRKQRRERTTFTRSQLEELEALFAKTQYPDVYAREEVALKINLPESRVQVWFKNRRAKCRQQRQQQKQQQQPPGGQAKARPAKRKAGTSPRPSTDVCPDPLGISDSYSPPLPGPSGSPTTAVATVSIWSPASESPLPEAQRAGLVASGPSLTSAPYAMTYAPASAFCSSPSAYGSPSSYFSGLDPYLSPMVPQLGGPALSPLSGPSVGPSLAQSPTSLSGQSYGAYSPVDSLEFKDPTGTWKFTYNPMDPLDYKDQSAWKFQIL
# Summary of the method: as §1
# [10] = biological target: ETV1 (Homo sapiens, UniProt P50549 1-477); details: protein: recombinant; tags: N-terminal GST; dsDNA, one strand shown
# ETV1, sequence (P50549 whole entry): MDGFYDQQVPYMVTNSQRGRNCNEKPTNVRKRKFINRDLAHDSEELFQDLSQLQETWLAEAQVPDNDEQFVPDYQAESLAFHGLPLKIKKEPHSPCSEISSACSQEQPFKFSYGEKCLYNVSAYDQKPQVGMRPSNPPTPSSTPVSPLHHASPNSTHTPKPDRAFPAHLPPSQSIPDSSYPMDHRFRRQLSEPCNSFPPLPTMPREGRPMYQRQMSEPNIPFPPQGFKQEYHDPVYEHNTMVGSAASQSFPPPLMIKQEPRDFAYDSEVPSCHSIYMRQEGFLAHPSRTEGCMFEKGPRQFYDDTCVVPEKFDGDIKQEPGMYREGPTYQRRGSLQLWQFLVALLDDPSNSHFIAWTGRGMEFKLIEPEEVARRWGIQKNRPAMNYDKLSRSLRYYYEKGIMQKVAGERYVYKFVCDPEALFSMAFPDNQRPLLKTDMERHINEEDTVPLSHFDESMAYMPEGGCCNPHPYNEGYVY
# Summary of the method: as §1
# [11] = biological target: T6, ERF (Homo sapiens, UniProt P50548 1-548); details: protein: recombinant; tags: N-terminal GST; dsDNA, one strand shown
# T6 sequence: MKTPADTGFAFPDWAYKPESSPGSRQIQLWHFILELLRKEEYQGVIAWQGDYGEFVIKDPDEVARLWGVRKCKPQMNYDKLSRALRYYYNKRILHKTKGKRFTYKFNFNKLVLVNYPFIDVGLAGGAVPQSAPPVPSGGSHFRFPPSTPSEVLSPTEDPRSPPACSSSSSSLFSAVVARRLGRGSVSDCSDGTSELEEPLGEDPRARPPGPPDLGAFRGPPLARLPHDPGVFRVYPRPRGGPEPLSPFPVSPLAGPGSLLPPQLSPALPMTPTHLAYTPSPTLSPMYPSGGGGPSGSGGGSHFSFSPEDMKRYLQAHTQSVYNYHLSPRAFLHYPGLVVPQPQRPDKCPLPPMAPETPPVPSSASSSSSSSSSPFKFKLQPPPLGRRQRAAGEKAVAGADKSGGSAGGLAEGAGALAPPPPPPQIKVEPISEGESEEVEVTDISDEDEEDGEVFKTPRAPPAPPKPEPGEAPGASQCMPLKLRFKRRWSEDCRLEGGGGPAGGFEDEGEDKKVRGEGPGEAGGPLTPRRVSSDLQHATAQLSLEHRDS
# Summary of the method: as §1
# [12] = biological target: T7, ETV3L (Homo sapiens, UniProt Q6ZN32 1-361); details: protein: recombinant; tags: N-terminal GST; dsDNA, one strand shown
# T7 sequence: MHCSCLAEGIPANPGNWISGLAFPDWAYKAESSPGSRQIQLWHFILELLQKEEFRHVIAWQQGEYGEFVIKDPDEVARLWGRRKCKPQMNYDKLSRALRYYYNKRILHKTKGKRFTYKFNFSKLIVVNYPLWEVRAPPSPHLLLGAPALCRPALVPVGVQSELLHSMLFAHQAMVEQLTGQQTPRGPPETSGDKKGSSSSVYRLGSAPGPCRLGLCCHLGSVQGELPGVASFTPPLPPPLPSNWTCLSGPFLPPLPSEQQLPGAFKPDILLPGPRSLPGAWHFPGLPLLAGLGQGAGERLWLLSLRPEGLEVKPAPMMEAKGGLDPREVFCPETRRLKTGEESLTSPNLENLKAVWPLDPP
# Summary of the method: as §1
# [13] = biological target: T8, ETS2 (Homo sapiens, UniProt P15036 1-469); details: protein: recombinant; tags: N-terminal GST; dsDNA, one strand shown
# T8 sequence: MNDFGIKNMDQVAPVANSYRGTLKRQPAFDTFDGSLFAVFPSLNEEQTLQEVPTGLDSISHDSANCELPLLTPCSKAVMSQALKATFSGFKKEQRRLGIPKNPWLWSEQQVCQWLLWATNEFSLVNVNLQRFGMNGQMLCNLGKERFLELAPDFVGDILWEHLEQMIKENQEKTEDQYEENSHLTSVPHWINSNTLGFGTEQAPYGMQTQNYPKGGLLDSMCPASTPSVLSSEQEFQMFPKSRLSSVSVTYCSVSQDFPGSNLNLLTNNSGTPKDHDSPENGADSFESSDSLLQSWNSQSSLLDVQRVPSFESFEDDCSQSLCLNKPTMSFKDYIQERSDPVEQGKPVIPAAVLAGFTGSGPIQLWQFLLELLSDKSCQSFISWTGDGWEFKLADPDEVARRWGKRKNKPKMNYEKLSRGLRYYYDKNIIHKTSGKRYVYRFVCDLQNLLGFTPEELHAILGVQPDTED
# Summary of the method: as §1
# [14] = biological target: T9, SPDEF (Homo sapiens, UniProt O95238 1-335); details: protein: recombinant; tags: N-terminal GST; dsDNA, one strand shown
# T9 sequence: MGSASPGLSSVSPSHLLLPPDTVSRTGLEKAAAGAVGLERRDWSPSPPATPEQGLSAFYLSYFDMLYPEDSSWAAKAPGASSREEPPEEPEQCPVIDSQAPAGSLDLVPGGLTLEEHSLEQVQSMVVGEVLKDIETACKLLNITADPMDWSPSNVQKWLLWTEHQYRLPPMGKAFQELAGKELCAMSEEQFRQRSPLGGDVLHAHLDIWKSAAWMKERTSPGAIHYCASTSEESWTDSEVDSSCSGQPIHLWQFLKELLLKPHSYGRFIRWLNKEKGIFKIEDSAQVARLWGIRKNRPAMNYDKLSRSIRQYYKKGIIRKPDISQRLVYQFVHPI
# Summary of the method: as §1
# [15] = biological target: T10, ETV7 (Homo sapiens, UniProt Q9Y603 1-341); details: protein: recombinant; tags: N-terminal GST; dsDNA, one strand shown
# T10 sequence: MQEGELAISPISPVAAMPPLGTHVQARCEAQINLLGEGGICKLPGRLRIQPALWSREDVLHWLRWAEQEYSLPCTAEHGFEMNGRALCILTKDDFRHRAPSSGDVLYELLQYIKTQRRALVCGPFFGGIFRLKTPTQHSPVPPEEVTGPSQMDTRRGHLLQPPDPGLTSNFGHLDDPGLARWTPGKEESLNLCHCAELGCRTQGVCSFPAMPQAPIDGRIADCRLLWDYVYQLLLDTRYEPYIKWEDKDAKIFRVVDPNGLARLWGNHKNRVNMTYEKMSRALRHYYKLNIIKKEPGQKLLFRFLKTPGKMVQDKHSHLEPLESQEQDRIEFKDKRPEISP
# Summary of the method: as §1
# [16] = biological target: T11, ELF5 (Homo sapiens, UniProt Q9UKW6-2 1-255); details: protein: recombinant; tags: N-terminal GST; dsDNA, one strand shown
# T11 sequence: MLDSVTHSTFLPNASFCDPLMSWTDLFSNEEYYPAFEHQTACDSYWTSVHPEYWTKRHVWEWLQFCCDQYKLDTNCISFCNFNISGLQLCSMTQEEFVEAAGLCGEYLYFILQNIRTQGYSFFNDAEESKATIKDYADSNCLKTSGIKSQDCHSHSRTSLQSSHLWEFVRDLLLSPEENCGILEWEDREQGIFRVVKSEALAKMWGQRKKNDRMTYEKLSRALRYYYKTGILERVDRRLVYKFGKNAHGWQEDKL
# Summary of the method: as §1
# [17] = biological target: T12, ETV3 (Homo sapiens, UniProt P41162-2 1-143); details: protein: recombinant; tags: N-terminal GST; dsDNA, one strand shown
# T12 sequence: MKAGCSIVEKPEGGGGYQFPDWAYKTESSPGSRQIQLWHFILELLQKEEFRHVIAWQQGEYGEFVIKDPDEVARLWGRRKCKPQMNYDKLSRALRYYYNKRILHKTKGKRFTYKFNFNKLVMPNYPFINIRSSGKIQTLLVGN
# Summary of the method: as §1
# [18] = biological target: ETV6 (Homo sapiens, UniProt P41212 1-452); details: protein: recombinant; tags: N-terminal GST; dsDNA, one strand shown
# ETV6, sequence (P41212 whole entry): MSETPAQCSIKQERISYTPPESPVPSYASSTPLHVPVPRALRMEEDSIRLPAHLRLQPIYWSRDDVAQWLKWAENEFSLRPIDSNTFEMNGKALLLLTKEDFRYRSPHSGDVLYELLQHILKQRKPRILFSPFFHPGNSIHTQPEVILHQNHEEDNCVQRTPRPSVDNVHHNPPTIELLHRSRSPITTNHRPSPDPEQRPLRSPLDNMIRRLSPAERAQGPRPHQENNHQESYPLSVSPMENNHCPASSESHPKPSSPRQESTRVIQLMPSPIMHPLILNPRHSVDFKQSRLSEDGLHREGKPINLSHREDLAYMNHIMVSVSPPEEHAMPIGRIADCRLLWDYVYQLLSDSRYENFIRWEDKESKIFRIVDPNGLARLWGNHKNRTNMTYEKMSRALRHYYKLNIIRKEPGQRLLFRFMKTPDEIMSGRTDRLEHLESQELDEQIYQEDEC
# Summary of the method: as §1
sequence,measurement,setting,value
CTCTTC,binding signal,[1],"1.73 fold enrichment (6-mer frequency, TF over GST control)"
same,binding signal,[2],"1.76 fold enrichment (6-mer frequency, TF over GST control)"
same,binding signal,[3],"1.25 fold enrichment (6-mer frequency, TF over GST control)"
same,binding signal,[4],"1.69 fold enrichment (6-mer frequency, TF over GST control)"
same,binding signal,[5],"1.68 fold enrichment (6-mer frequency, TF over GST control)"
same,binding signal,[6],"1.66 fold enrichment (6-mer frequency, TF over GST control)"
same,binding signal,[7],"1.71 fold enrichment (6-mer frequency, TF over GST control)"
same,binding signal,[8],"1.67 fold enrichment (6-mer frequency, TF over GST control)"
same,binding signal,[9],"1.21 fold enrichment (6-mer frequency, TF over GST control)"
same,binding signal,[10],"1.71 fold enrichment (6-mer frequency, TF over GST control)"
same,binding signal,[11],"1.62 fold enrichment (6-mer frequency, TF over GST control)"
same,binding signal,[12],"1.89 fold enrichment (6-mer frequency, TF over GST control)"
same,binding signal,[13],"1.65 fold enrichment (6-mer frequency, TF over GST control)"
same,binding signal,[14],"1.59 fold enrichment (6-mer frequency, TF over GST control)"
same,binding signal,[15],"1.56 fold enrichment (6-mer frequency, TF over GST control)"
same,binding signal,[16],"2.07 fold enrichment (6-mer frequency, TF over GST control)"
same,binding signal,[17],"1.75 fold enrichment (6-mer frequency, TF over GST control)"
same,binding signal,[18],"1.84 fold enrichment (6-mer frequency, TF over GST control)"
